Experimental data taken from PubChem BioAssay (Tox21).
Records with an inconclusive call do not appear. Values without a mark were called inactive. The source made the active and inactive calls. The call rests on the fitted dose curve; in most records, active means well fitted curve in the direction sought with a large enough effect in the repeat runs; inconclusive means weak or mixed curves; inactive means no such curve, though single readings can be large; an effect the other way counts as inactive or inconclusive.

test: qHTS assay to identify small molecule antagonists of the estrogen related receptor (ERR) signaling pathway - cell viability counter screen (AID 1224818); details: ERR reporter cell line viability counter screen; series mostly up to 46.1 µM; viability change, negative = cytotoxic: at the top concentration;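 further: viability measured after 17.5 h of compound exposure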
Summary of the method: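 ERR reporter cells plated 6 h at 37 C/5% CO2, then compounds in DMSO pin-transferred and incubated 17.5 h at 37 C. Viability read as CellTiter-Fluor fluorescence after 30 min at 37 C.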
On the % scale 0 is the no-effect control and ±100 the full control effect.

| Compound | viability change, negative = cytotoxic |
| --- | --- |
| O=c1cc(O)cc(/C=C/c2ccc(O)c(O)c2)o1 | 7.84% |
| N[C@@H](CS(=O)O)C(=O)O | 1.18% |
| C[C@@H]1C(=O)NC2=Nc3cccc(Cl)c3CN21 | 0.669% |
| CN(CCCOc1ccc(Cc2ccccc2)cc1)CCC(=O)O | 2.7% |
| COc1ccccc1N1CCN(CCCCN2C(=O)c3ccccc3C2=O)CC1 | -8.93% |
| NCC(O)C1CCCCCCC1 (centres undefined) | 16.1% |
| O=C(Nc1ccc2[nH]ncc2c1)C1CCC1 | 9.38% |
| Cc1cccc(-c2[nH]ncc2-c2ccc3ncccc3n2)n1 | 10.1% |
| N[C@@H](Cc1cnc[nH]1)C(=O)O | 14.3% |
| CN1CCc2cc(NC(=O)Nc3cccnc3)ccc21 | 3.65% |
| CCNc1nc2c(ncn2[C@H]2C[C@H](O)[C@@H](CO)O2)c(=O)[nH]1 | -2.72% |
| CCCCCCCCCCCCCCCC(=O)OC(CC(=O)O)C[N+](C)(C)C (centres undefined) | -17.2% |
| Cc1cc(NC(=O)Nc2ccc3c(ccn3C)c2)sn1 | 2.36% |
| O=c1ccn([C@@H]2O[C@H](COP(=O)(O)OP(=O)(O)O)[C@@H](O)[C@H]2O)c(=O)[nH]1 | 5.48% |
| CCN1C(=O)C=CC1=O | 5.93% |
| CNCCC=C1c2ccccc2CCc2ccccc21 | -15.1% |
| CN[C@H](CC(=O)O)C(=O)O | 8.92% |
| CCCCCC[C@@H]([C@@H](C)O)n1cnc2c(N)ncnc21 | 6.41% |
| CC1CC2C3CCC4=CC(=O)C=C[C@]4(C)[C@@]3(F)[C@@H](O)C[C@]2(C)[C@@]1(O)C(=O)CO (some centres undefined) | 2.87% |

| Compound | viability change, negative = cytotoxic |
| --- | --- |
| CCCCC#Cc1nc(NC)c2ncn([C@@H]3O[C@H](CO)[C@@H](O)C3O)c2n1 (some centres undefined) | 8.43% |
| CNc1ncnc2c1ncn2[C@@H]1O[C@H](CO)C(O)[C@H]1O (some centres undefined) | -2.12% |
| CCOC(=O)C(C)Oc1cccc2c(=O)n(CC(=O)Nc3ccc4c(c3)OCCO4)ccc12 (centres undefined) | -15.9% |
| O=c1cc(-c2ccccc2F)[nH]c2cc3c(cc12)OCO3 | -7.39% |
| CNCC[C@H](Oc1ccc(C(F)(F)F)cc1)c1ccccc1 | -6.35% |
| CCSC(=N)N | 5% |
| Nc1ccc(N2C(=O)c3ccccc3C2=O)c(Cl)c1 | 10.4% |
| NC(N)=NCCCCN=C(N)N | 5.24% |
| N#CC(C#N)=C(N)/C(C#N)=C/c1ccc(O)cc1 | 3.46% |
| NC[C@H]1O[C@@H](n2cnc3c(N)ncnc32)[C@H](O)[C@@H]1O | 15.6% |
| O=C(O)Cc1c[nH]c2ccc(O)cc12 | 8.45% |
| N=C(N)SCCc1cnc[nH]1 | 8.56% |
| O=c1c(O)c(-c2cc(O)c(O)c(O)c2)oc2cc(O)cc(O)c12 | -10.6% |
| Cn1cc(C(=O)OCC2CCN(CCNS(C)(=O)=O)CC2)c2ccccc21 | 4.81% |
| N#C/C(=C\c1ccc(O)c(O)c1)C(=O)NCCc1ccccc1 | -17.8% |
| Cc1nc(N=Nc2ccc(C(=O)O)cc2)c(COP(=O)(O)O)c(C=O)c1O | -17.3% |
| CN=c1nc(-c2ccccc2)n(-c2ccccc2)s1 | -9.13% |
| C=CCn1c(=O)c2c(nc(-c3ccc(S(=O)(=O)O)cc3)n2C)n(C)c1=O | 11.9% |
| Nc1ncnc2c1nc(Sc1ccc(Cl)cc1)n2[C@H]1OC2COP(=O)(O)O[C@@H]2C1O (some centres undefined) | 1.66% |

test: qHTS assay to identify small molecule antagonists of the estrogen related receptor (ERR) signaling pathway (AID 1224819; further: nearly all actives have a fitted effect of over 50% in size; further: potency means the concentration at half of the fitted maximal effect;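 on activity change, negative = inhibition: luminescence from an ERR-driven luciferase reporter measured with One-Glo reagent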); details: ERR reporter cell line, luciferase inhibition; series mostly up to 46.1 µM; activity change, negative = inhibition: at the top concentration
Summary of the method: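 ERR reporter cells were plated at 2,000 cells/well and left 6 h at 37 C/5% CO2 before pin-tool transfer of compounds in DMSO. After 18 h at 37 C, One-Glo was added and luminescence was read 30 min later at room temperature.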

| Compound | activity change, negative = inhibition | Potency |
| --- | --- | --- |
| O=c1cc(O)cc(/C=C/c2ccc(O)c(O)c2)o1 | 4.74% |  |
| N[C@@H](CS(=O)O)C(=O)O | 1.94% |  |
| C[C@@H]1C(=O)NC2=Nc3cccc(Cl)c3CN21 | 13.5% |  |
| CN(CCCOc1ccc(Cc2ccccc2)cc1)CCC(=O)O | -8.31% |  |
| COc1ccccc1N1CCN(CCCCN2C(=O)c3ccccc3C2=O)CC1 | -12.8% |  |
| NCC(O)C1CCCCCCC1 (centres undefined) | 3.86% |  |
| O=C(Nc1ccc2[nH]ncc2c1)C1CCC1 | 230% |  |
| Cc1cccc(-c2[nH]ncc2-c2ccc3ncccc3n2)n1 |  | 1230 nM (active) |
| N[C@@H](Cc1cnc[nH]1)C(=O)O | -13.4% |  |
| CN1CCc2cc(NC(=O)Nc3cccnc3)ccc21 | 47.9% |  |
| CCNc1nc2c(ncn2[C@H]2C[C@H](O)[C@@H](CO)O2)c(=O)[nH]1 | 6.09% |  |
| CCCCCCCCCCCCCCCC(=O)OC(CC(=O)O)C[N+](C)(C)C (centres undefined) | -1.13% |  |
| Cc1cc(NC(=O)Nc2ccc3c(ccn3C)c2)sn1 | 54.6% |  |
| O=c1ccn([C@@H]2O[C@H](COP(=O)(O)OP(=O)(O)O)[C@@H](O)[C@H]2O)c(=O)[nH]1 | 0.273% |  |
| CCN1C(=O)C=CC1=O | 5.15% |  |
| CNCCC=C1c2ccccc2CCc2ccccc21 | 9.5% |  |
| CN[C@H](CC(=O)O)C(=O)O | 12.7% |  |
| CCCCCC[C@@H]([C@@H](C)O)n1cnc2c(N)ncnc21 | -13.3% |  |

| Compound | activity change, negative = inhibition | Potency |
| --- | --- | --- |
| CCCCC#Cc1nc(NC)c2ncn([C@@H]3O[C@H](CO)[C@@H](O)C3O)c2n1 (some centres undefined) | -10.9% |  |
| CNc1ncnc2c1ncn2[C@@H]1O[C@H](CO)C(O)[C@H]1O (some centres undefined) | 5.15% |  |
| CCOC(=O)C(C)Oc1cccc2c(=O)n(CC(=O)Nc3ccc4c(c3)OCCO4)ccc12 (centres undefined) | -3.19% |  |
| O=c1cc(-c2ccccc2F)[nH]c2cc3c(cc12)OCO3 | 1.04% |  |
| CCSC(=N)N | 0.445% |  |
| Nc1ccc(N2C(=O)c3ccccc3C2=O)c(Cl)c1 | 11% |  |
| NC(N)=NCCCCN=C(N)N | 1.29% |  |
| N#CC(C#N)=C(N)/C(C#N)=C/c1ccc(O)cc1 | 8.11% |  |
| NC[C@H]1O[C@@H](n2cnc3c(N)ncnc32)[C@H](O)[C@@H]1O | -3.03% |  |
| O=C(O)Cc1c[nH]c2ccc(O)cc12 | -23.2% |  |
| N=C(N)SCCc1cnc[nH]1 | -6.43% |  |
| O=c1c(O)c(-c2cc(O)c(O)c(O)c2)oc2cc(O)cc(O)c12 | -8.1% |  |
| Cn1cc(C(=O)OCC2CCN(CCNS(C)(=O)=O)CC2)c2ccccc21 | 6.7% |  |
| N#C/C(=C\c1ccc(O)c(O)c1)C(=O)NCCc1ccccc1 | 8.15% |  |
| Cc1nc(N=Nc2ccc(C(=O)O)cc2)c(COP(=O)(O)O)c(C=O)c1O | -3.2% |  |
| CN=c1nc(-c2ccccc2)n(-c2ccccc2)s1 | -15.4% |  |
| C=CCn1c(=O)c2c(nc(-c3ccc(S(=O)(=O)O)cc3)n2C)n(C)c1=O | -7.63% |  |
| Nc1ncnc2c1nc(Sc1ccc(Cl)cc1)n2[C@H]1OC2COP(=O)(O)O[C@@H]2C1O (some centres undefined) | 0.626% |  |
